Bioassay records from PubChem.
Most compounds without a hit are left out; they make up all but 3.7% or so of the library.
Rce1 inhib: yeast Ras-converting enzyme inhibition | AID 2563 | calls only | yeast membranes, quenched prenylated peptide cleavage fluorescence | hit rate 0.27% among 290,000;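 active = fall in fluorescence gain of 50% or more versus controls, with final raw signal at or below 3038400; inconclusive = same 50% fall but final raw signal above 3038400; inactive = fall in fluorescence gain under 50%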
Target sequence (Q03530 whole entry, looked up): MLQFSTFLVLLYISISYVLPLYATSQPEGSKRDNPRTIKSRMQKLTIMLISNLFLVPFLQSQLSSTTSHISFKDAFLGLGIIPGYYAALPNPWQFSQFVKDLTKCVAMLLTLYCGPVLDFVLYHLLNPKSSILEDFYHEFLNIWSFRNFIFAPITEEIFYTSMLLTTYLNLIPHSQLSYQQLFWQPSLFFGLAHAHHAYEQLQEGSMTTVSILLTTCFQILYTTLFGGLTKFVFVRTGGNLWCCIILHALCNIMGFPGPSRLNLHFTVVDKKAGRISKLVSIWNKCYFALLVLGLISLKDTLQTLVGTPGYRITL
PfHsp90 set2: growth inhibition of yeast expressing Plasmodium Hsp90; S. cerevisiae expressing PfHsp90, BacTiter-Glo ATP, 48 h; yeast lacking PDR1 and PDR3 efflux regulators; inhibition, % at 9.4 µM; hit rate 0.32% among 310,000; AID 504621;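 active = every replicate shows inhibition above about 80%, whatever the replicate mean, limit read from the data; inconclusive = mean inhibition reaches the set limit but some replicate falls short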
TIM10 inh: growth inhibitors of TIM10 yeast strain | hit rate 1.4% among 330,000 | AID 463195 | inhibition, % at 10 µM | S. cerevisiae TIM10 strain growth, BacTiter-Glo luminescence, 24 h;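 active = inhibition of 40% or more at the single tested concentration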;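 note: wild-type TIM10 isogenic control strain grown at permissive 25 °C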
tim23-1 inh: inhibits growth of tim23-1 mutant yeast | S. cerevisiae tim23-1 growth, BacTiter-Glo luminescence, 24 h | inhibition, % at 20 µM | hit rate 1.3% among 330,000 | AID 463212;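 active = growth inhibition of the mutant yeast at or above 50%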;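 note: temperature-sensitive mutant grown at 25 °C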
tim10-1 inh: growth inhibitors of tim10-1 mutant yeast | S. cerevisiae tim10-1 ts strain growth, BacTiter-Glo, 24 h | inhibition, % at 20 µM | hit rate 2.2% among 330,000;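 active = inhibition of at least 40%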;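 note: mutant grown at 25 °C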
tim10-1 confirm: confirmation of tim10-1 mutant yeast growth inhibitors. shares compounds with tim10-1 inh. inhibition, % at 20 µM. S. cerevisiae tim10-1 ts strain growth, BacTiter-Glo, 24 h. hit rate 56% among 7,400;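 active = inhibition of yeast growth at or above a set limit in either of two repeat tests at 20 µM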;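 note: tim10-1 mutant grown at permissive 25 °C to find synthetic lethal compounds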
A number is an active result; . = inactive; ? = inconclusive; / = no result given.

SMILES	Rce1 inhib	PfHsp90 set2	TIM10 inh	tim23-1 inh	tim10-1 inh	tim10-1 confirm
CC(=O)c1ccc(S(=O)(=O)N2CCN(C(=O)c3ccc(-n4nc(C)c(Cl)c4C)cc3)CC2)cc1	/	.	.	.	41	.
CC(C)CNC(=O)/C(C#N)=C1\N=C(NC(=O)c2ccco2)c2ccccc21	.	.	.	.	47	.
Fc1ccc(C(c2nnnn2C2CCCC2)N(Cc2ccco2)CC2CCCO2)cc1 (configuration not stated)	.	.	.	.	51.6	42.3
CCOC(=O)c1cnc2c(OC)cccc2c1N1CCN(c2ccccn2)CC1	.	.	.	.	47.8	.
CCCn1c(=O)c(C(=O)Nc2ccccc2C(=O)OC)c(O)c2ccccc21	.	.	.	.	.	/
Cn1c(SC2=CS(=O)(=O)c3ccccc32)nc2ccccc21	.	.	.	.	44	.
COc1cc(NC(=O)c2ccccc2F)c(OC)cc1NC(=O)CN1CCOCC1	.	.	.	.	43.0	.
CCCOc1ccccc1OCC(=O)Nc1ccc(S(=O)(=O)N2CCCCC2)cc1	.	.	.	.	41	32
CCCNC(=O)c1ccc(Cl)cc1Cl	.	.	.	.	97.3	.
c1csc(-c2nn3c(C4COc5ccccc5O4)nnc3s2)c1 (configuration not stated)	.	.	.	.	.	/
CCC1CCCN1Cn1cnc2c([nH]c3ccc(OC)cc32)c1=O (configuration not stated)	.	.	.	.	.	/
CCOC(=O)C1CCCN(C2CC(=O)N(c3ccc(C(C)C)cc3)C2=O)C1 (configuration not stated)	.	.	.	.	42.0	29.9
Cc1ccc(S(=O)(=O)CCC(=O)OCC(=O)c2cc(C)ccc2C)cc1	.	.	.	.	.	/
COc1ccccc1OCC(=O)N/N=C/c1cccc2cccnc12	/	.	.	.	.	/
CC(=O)c1c(C)[nH]c(C(=O)Nc2nc(-c3ccccc3)c(C)s2)c1C	.	.	.	.	43	.
CN(CC(=O)Nc1ccc(F)c(F)c1F)C(=O)c1n[nH]c(=O)c2ccccc12	/	.	.	.	.	/
O=C(c1ccco1)N1CCN(C(=S)Nc2ccccc2Cl)CC1	.	.	.	.	.	/
CCN(CC(=O)Nc1ccccc1C(F)(F)F)C(=O)c1ccc(-n2nc(C)c(CCC(=O)OC)c2C)cc1	/	.	/	/	/	/
Cc1ccc(/C=N/NC(=O)c2ccncc2)o1	.	.	.	.	.	/
COc1ccc(N(C(=O)c2ccco2)S(=O)(=O)c2cccs2)cc1	.	.	.	.	.	/
CCOC(=O)N1CCC2(CC1)C(C#N)=C(N)Oc1n[nH]c(C)c12	.	.	.	.	.	/
CCCOc1ccc(-c2c(C(=O)N/N=C/c3ccncc3)nnn2-c2nonc2N)cc1	.	.	.	.	.	/
COc1cnc(-c2ccccn2)nc1Sc1ccc(C)cc1	.	.	.	.	44.1	.
Cc1ccc(-c2nc3cccnc3s2)cc1NS(C)(=O)=O	.	.	.	.	43.7	.
Cc1nc2c(c(=O)c3ccccc3n2C)c(=O)n1C1CCCCCC1	.	.	.	.	.	/
SMILES	Rce1 inhib	PfHsp90 set2	TIM10 inh	tim23-1 inh	tim10-1 inh	tim10-1 confirm
Cc1nn(Cc2ccc(Cl)cc2)c(C)c1NC(=O)c1c(-c2ccccc2)noc1C	.	/	.	.	43	44
O=C1CN(c2ccccc2)C(=S)N1c1ccccc1	.	.	.	.	.	/
COC(=O)C1=CN(C(C)c2ccccc2)C=C(C(=O)OC)C1c1cc(OC)c(OC)c(OC)c1 (configuration not stated)	.	.	.	.	43	.
CCOC(=O)C1(CCCc2ccccc2)CCN(Cc2cnn(C)c2)CC1	.	.	.	.	.	/
CC1CCc2[nH]c3ccc(C(=O)NCCCOC(C)C)cc3c2C1 (configuration not stated)	.	.	.	.	.	/
O=C1[C@H]2[C@@H](C(=O)N1c1cc(Cl)cc(Cl)c1)[C@]1(C(=O)Nc3ccccc31)N1CCC[C@@H]21	.	.	.	.	44.6	.
CC1(C)Cc2c(cnn2-c2ccc(F)cc2)C(NC(=O)c2ccoc2)C1 (configuration not stated)	.	.	.	.	40.1	.
Nc1nc(Nc2ccccc2)nc2ccccc12	.	/	.	.	42	38
O=C(/C=C/c1ccc(Cl)cc1Cl)N1CCN(c2ccc([N+](=O)[O-])c(N3CCOCC3)c2)CC1	.	.	.	.	41.7	.
Cc1nc2ccccc2c(=O)n1/N=C/c1ccccn1	.	.	.	.	.	/
COc1cc2cc(Oc3ccc4ccc(=O)oc4c3)c(=O)oc2cc1OC(C)=O	.	.	.	.	.	/
CC1Cc2cc(S(=O)(=O)N3CCCC(C(=O)N4CCCCC4)C3)ccc2N1C(=O)C1CC1 (configuration not stated)	.	.	.	.	43	.
Cc1nc(C)c(-c2csc(Nc3ccc(C(=O)O)c(O)c3)n2)s1	.	.	.	.	.	/
COc1ccc(OC)c(S(=O)(=O)NCC(c2cccs2)N2CCc3ccccc3C2)c1 (configuration not stated)	.	/	.	.	.	/
S=C(N/N=C/c1ccccc1Cl)Nc1cccc(Cl)c1Cl	.	.	.	.	41	.
COc1cc(/C=C2\SC(=S)NC2=O)ccc1OS(=O)(=O)c1ccccc1	.	/	.	.	43	33
Cc1cccnc1NC(=O)C1CCCN(S(=O)(=O)c2ccc3c(c2)oc(=O)n3C)C1 (configuration not stated)	.	.	.	.	.	/
CCOC(=O)c1cnc2c(OC)cccc2c1Oc1ccccc1	.	.	.	.	.	/
CC(C(=O)NC1C=CS(=O)(=O)C1)N1C(=O)/C(=C/c2ccc(Cl)cc2)SC1=S (configuration not stated)	.	.	.	.	.	/
CCOc1ccccc1OCCCC(=O)N1CCN(S(=O)(=O)c2ccc(C)cc2)CC1	.	.	.	.	41	.
COC(=O)C1=C(C)N(C)C(=S)N(C)C1c1cccc(Br)c1 (configuration not stated)	.	.	.	.	42	.
C=CCn1c(SCc2ccc(C#N)cc2)nnc1-c1cccc(Cl)c1	.	.	.	.	46	.
CC(C)c1ccc(NC(=S)N2CCN(S(=O)(=O)c3ccccc3)CC2)cc1	.	.	.	.	41	.
Cc1cc(C)n(-c2nc(NCCCO)c3c4c(sc3n2)CCCC4)n1	.	/	.	.	50	.
CCCN1CCN(C(=O)CCS(=O)(=O)c2cc3c(cc2Cl)NC(=O)CO3)CC1	.	.	.	.	.	/
COCCOc1cc(Nc2nnc(C(F)(F)F)s2)c(Cl)cc1Cl	.	.	.	.	46	.
CCOC(=O)C1=C(CC)Nc2ccccc2N=C1NC(=O)c1oc2ccccc2c1C	.	.	.	.	43	.
